Source: PubChem
ROMK mod = human ROMK K+ channel modulation, primary screen; P48048; Tet-inducible ROMK, thallium flux fluorescence; actives lie on both sides; B-score at 10 µM; 2% of 130,000 active; AID 1918;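 active means signal ratio slope over the read window, or its plate-corrected B-score, at least 3 SD from the plate mean, either direction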;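 further: B-score of the F/F0 ratio slope over 7 to 12 s after thallium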
RAM inhibit = inhibitors of the yeast RAM network. S. cerevisiae dse1pr::URA3 reporter, 5-FOA growth OD615, 2 d; analog-sensitive cbk1-as2 kinase mutant strain. inhibition, % at 50 µM. 1.8% of 190,000 active. AID 868;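 active means inhibition above a set limit, 3 SD over mean compound inhibition, cut at about 8.4% in these data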;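 further: 0% = DMSO-only wells with no growth and 100% = 10 µM 1-NA-PP1 full growth; inhibition rescues growth on 5-FOA so higher OD means more RAM inhibition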
S1P4 antag = blocks the human S1P4 receptor; O95977; S1P4-expressing cells, antagonist mode, reporter read-out; inhibition, % at 4.98 µM; 0.26% of 220,000 active; AID 1510; in the data active means inhibition above about 29%;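 further: 0% = wells stimulated with agonist and 100% = vehicle wells without agonist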
S1P3 antag = antagonists of human S1P3 receptor | 0.27% of 170,000 active | CHO S1P3 NFAT-BLA reporter, FRET fluorescence, antagonist mode | inhibition, % at 4.98 µM;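 active means inhibition above the plate cutoff, the mean inhibition of test wells on that plate plus 3 SD, cut at about 28% in these data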;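 further: cells challenged with S1P at its EC80 of 0.8 µM; blue over green emission ratio from cleaved BLA substrate after 4 h stimulation; 0% = S1P-stimulated wells and 100% = unstimulated DMSO-only wells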
Target sequence (Q99500 whole entry, looked up): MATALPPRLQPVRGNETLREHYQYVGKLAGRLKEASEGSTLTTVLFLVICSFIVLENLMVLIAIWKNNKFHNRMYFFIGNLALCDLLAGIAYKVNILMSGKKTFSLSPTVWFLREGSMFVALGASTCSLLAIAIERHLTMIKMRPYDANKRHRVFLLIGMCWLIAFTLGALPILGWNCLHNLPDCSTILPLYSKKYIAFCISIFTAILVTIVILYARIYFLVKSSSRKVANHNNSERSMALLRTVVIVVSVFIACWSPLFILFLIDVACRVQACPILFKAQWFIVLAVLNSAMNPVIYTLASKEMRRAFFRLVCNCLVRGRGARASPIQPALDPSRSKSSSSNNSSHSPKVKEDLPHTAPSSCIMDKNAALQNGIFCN
S1P4 ag = activates the human S1P4 receptor; O95977; S1P4-expressing cell line, agonist reporter assay; activation, % at 4.98 µM; 0.35% of 220,000 active; in the data active means activation above about 11%;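 further: 0% = DMSO vehicle and 100% = reference agonist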
KCC2 mod = modulates chloride dependent transport by human KCC2 | Q9H2X9 | B-score of Tl+ flux slope (higher = more flux/activation; lower = inhibition) at 10 µM | KCC2 cells, thallium flux FluoZin-2 fluorescence | AID 1456 | 2.2% of 190,000 active;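 active means thallium flux slope and its plate-corrected score both differing from the plate sample mean at a set confidence after two filtering rounds, in either direction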;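 further: slope of fluorescence scaled to starting intensity during 10 to 20 s after thallium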
ROMK retest = retested hit modulating human ROMK potassium channel. shares compounds with ROMK mod. ROMK thallium flux, fluorescence ratio; hits give low values. normalized thallium flux (F/F0 slope) at 10 µM. 54% of 3,000 active. AID 1917;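 active means Flux at 10 µM at least 3 SD below or above vehicle control mean in one or both replicates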
An asterisk follows results filed as active. In the library only some 5.1% were active in any assay of this set; here they are far more common.

Nc1nc(N)nc(-c2ccc(Oc3ccccc3)cc2)n1 was read as RAM inhibit 6, S1P4 antag 3, S1P4 ag -1 and KCC2 mod -0.093.
For CC(=O)c1ccc2cccc3c2c1N=CN3C the results were RAM inhibit 1, S1P4 antag -6, S1P4 ag 1 and ROMK retest 0.049*.
O=C(COc1ccc(Cl)cc1Cl)N/N=C/c1ccc(OC2OC(CO)C(O)C(O)C2O)cc1 (stereo not given) was read as S1P4 antag -7, S1P3 antag 8, S1P4 ag 0 and KCC2 mod 1.
Screening COCCN1Cc2cccc(C(=O)N3CCN(c4cc(C)ccc4C)CC3)c2C1=O returned RAM inhibit 0, S1P4 antag 9, S1P3 antag 30, S1P4 ag 1 and KCC2 mod -0.024.
Screening O=C(N[C@@H](Cc1ccc(O)cc1)C(=O)O)c1cccnc1 returned RAM inhibit 1, S1P4 antag -17, S1P3 antag -16 and S1P4 ag 0.
For NC(=O)c1cc(-c2ccccc2)nc2ccc(Br)cc12 the results were ROMK mod 0.086, S1P4 antag -14, S1P3 antag 1, S1P4 ag 2 and KCC2 mod -0.47.
Screening CNC(=O)C1CC(=O)N(Cc2ccc(OC)c(OC)c2)C(=Nc2ccc(OC)cc2)S1 (stereo not given) returned RAM inhibit 1, S1P4 antag 0, S1P4 ag 1 and KCC2 mod 0.2.
CCOC(=O)C1=C(C)NC(C)=C(C(=O)OCC)C1c1sccc1C was read as ROMK mod -5.3*, RAM inhibit 0, S1P4 antag -14, S1P4 ag 3 and ROMK retest 0.048*.
Screening CCC(CO)Nc1nc2ccc(Cl)cc2c2ccccc12 (stereo not given) returned S1P4 antag 0, S1P3 antag 4, S1P4 ag -1 and KCC2 mod 1.1.
`COc1cccc(C(=O)C2CCCN(Cc3cccn3-c3cccnc3)C2)c1` (stereo not given) gave ROMK mod -2.9*, RAM inhibit -1, S1P4 antag 3, S1P3 antag -7, S1P4 ag 0, KCC2 mod 0.0078 and ROMK retest 0.072.
CC(C)NC(=O)/C(C#N)=C/c1ccc(N(C)C)o1 was read as ROMK mod -7.4*, S1P4 antag 13, S1P3 antag 9, S1P4 ag -1, KCC2 mod -1.3 and ROMK retest 0.047*.
Screening COC(=O)C1CCN(c2cnccn2)CC1 returned RAM inhibit 1, S1P4 antag -6, S1P3 antag -34, S1P4 ag 1 and ROMK retest 0.078.
For CCCS(=O)(=O)c1c(S(=O)(=O)CCC)c2ccc(C(N)=O)cn2c1C(=O)OC the results were ROMK mod 0.2, RAM inhibit 1, S1P4 antag -14, S1P3 antag -9, S1P4 ag -1 and KCC2 mod -1.5.
`CC1CCCCN1C(=O)Cn1cc(/C=C2/C(=O)Nc3ccccc32)c2ccccc21` (stereo not given) gave RAM inhibit 9.4*, S1P4 antag 0, S1P4 ag -1, KCC2 mod -0.67 and ROMK retest 0.078.
Screening CC(C)(C)n1nnnc1C(c1cccc(C#N)c1)N1CCCc2ccccc21 (stereo not given) returned ROMK mod -4*, RAM inhibit 4, S1P4 antag -13, S1P3 antag -16, S1P4 ag -1 and ROMK retest 0.065*.
`CCOC(=O)NC(Nc1sc2c(c1C(=O)OC)CCN(C)C2)(C(F)(F)F)C(F)(F)F` gave ROMK mod -0.04, RAM inhibit -1, S1P4 antag 1, S1P4 ag 2, KCC2 mod 0.42 and ROMK retest 0.076.
